# DT40 TDP1 CPT: qHTS for Inhibitors of human tyrosyl-DNA phosphodiesterase 1 (TDP1): qHTS in cells in presence of CPT. Potency, µM (series often up to 46.2 µM), inactives show at the highest dose activity change, negative = growth inhibition, usual class: inhibitors. chicken DT40 Tdp1-/-;hTDP1 cells + 20 nM CPT, ATP luminescence, 48 h. actives 12% (n = 420,000). AID 686979, 2013; also: nearly all actives have a fitted effect of over 55% in size
#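 Chicken DT40 Tdp1-/- cells stably complemented with human TDP1 were seeded at 400 cells/well in medium containing 20 nM camptothecin, exposed to pin-transferred compounds, and grown at 37 °C for at least 48 hr. Viability was read as ATP luminescence.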
# HT1080NT lethal: qHTS for induction of synthetic lethality in tumor cells producing 2HG: qHTS for the HT-1080-NT fibrosarcoma cell line. HT-1080-NT fibrosarcoma viability, CellTiter-Glo ATP luminescence, 48 h. Potency, µM (titrated, usually from 46.1 µM), for inactives: at the top dose activity, negative = less viability, hits mostly cytotoxic. actives 1.6% (n = 360,000);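 also: NT is the 2HG producing partner of a matched IDH1 knockdown line; 0% = DMSO-treated cells and -100% = media-only wells without cells; nearly all actives have a fitted effect of over 55% in size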
#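 A 48-hour cytotoxicity screen used HT-1080-NT cells plated 2 hours before compound delivery. ATP-based CellTiter-Glo luminescence measured viability, normalized to DMSO and no-cell controls.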
# HT1080 IDH1KD tx: qHTS for induction of synthetic lethality in tumor cells producing 2HG: qHTS for the HT-1080-IDH1KD cell line | actives 2% (n = 360,000) | Potency, µM (titrated, usually from 46.1 µM), without a hit: at the highest dose activity, negative = toxicity, most hits filed as cytotoxic | HT-1080 IDH1 knockdown viability, ATP luminescence, 48 h;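 also: 0% = DMSO wells and -100% = cell-free medium wells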
#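 Knockdown cells (IDH1KD HT-1080) received compounds 2 h after plating at 750 cells/well and were kept 48 h at 37 °C in 5% FBS RPMI. A CellTiter-Glo luminescence read gave % activity for curve fitting.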
# DT40 TDP1 no CPT: qHTS for Inhibitors of human tyrosyl-DNA phosphodiesterase 1 (TDP1): qHTS in cells in absence of CPT; DT40 Tdp1-/- hTDP1 cells, no CPT, ATP luminescence, 48 h; Potency, µM (titrated, usually from 46.2 µM), for inactives: top-dose activity change, negative = growth inhibition, hits mostly inhibitors; actives 15% (n = 420,000); AID 686978, 2013; also: nearly all actives have a fitted effect of over 55% in size
#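 Seeded 400 DT40-hTDP1 cells/well (vehicle DMSO, no 20 nM CPT); pinned compounds; ≥48 hr at 37 °C; CellTiter-Glo luminescence as viability measure.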
# KB-V1 cytotox: qHTS assay for MDR1-selective chemotherapeutics: Primary screen using the drug-selected MDR subline cells KB-V1. KB-V1 MDR cells viability, CellTiter-Glo, 72 h. Potency, µM (doses to about 46.1 µM), actives largely listed as cytotoxic. actives 3.4% (n = 400,000); also: nearly all actives have a fitted effect of over 60% in size
#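 Compound-treated KB-V1 multidrug-resistant cells, 72 h, 37 degrees C; viability by CellTiter-Glo. Fitted qHTS curves give the values.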
# KB-3-1 cytotox: qHTS assay for MDR1-selective chemotherapeutics: Primary screen using the parental adenocarcinoma cell KB-3-1; KB-3-1 viability, CellTiter-Glo ATP luminescence, 72 h; Potency, µM (highest dose often 46.1 µM), usual class: cytotoxic; actives 1.4% (n = 400,000); AID 1347075, 2019; also: nearly all actives have a fitted effect of over 60% in size
#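 Multi-concentration cytotoxicity screen in KB-3-1 cells grown in DMEM lacking phenol red with 10% FBS. After 72 h at 37 °C with compound, ATP-dependent luminescence was recorded.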
# The depositor's hits bear a star; i = inactive; ? = inconclusive; nt = not tested or not shown; [ ] = dose if it differs, or a comment. In the library only some 19% were active in any assay of this set; here they are far more common. Calls follow the shape of the dose curve; as a rule, active = well fitted curve in the direction sought with a large enough effect; inconclusive = small, poorly fitted or top-dose-only effect, or another doubt; inactive = no such curve, though single readings can be large; an effect the other way counts as inactive or inconclusive. Unless noted, % is scaled to controls: 0 for no effect and ±100 for the full control effect; potency is read from the fitted curve at half-maximal effect.
SMILES,DT40 TDP1 CPT,HT1080NT lethal,HT1080 IDH1KD tx,DT40 TDP1 no CPT,KB-V1 cytotox,KB-3-1 cytotox
CC1Cc2ccccc2N1C1=NS(=O)(=O)c2ccccc21 (centres undefined),-10%,5%,1%,-19%,i,i
O=C(NC1(C(F)(F)F)NC(=O)N(CCc2ccccc2)C1=O)c1ccccc1F (centres undefined),-23%,nt,nt,-7%,i,i
N#C/C(=C(/O)COC(=O)c1cccnc1Cl)c1nc2ccccc2[nH]1,18µM*,2%,6%,23µM*,i,i
COc1ccccc1NC(=O)Nc1nc(CC(=O)N2CCN(c3ccccc3OC)CC2)cs1,21µM*,-6%,-14%,13µM*,?,i
COc1ccc(CNCC(O)(c2ccc(F)cc2)c2ccc(F)cc2)cc1OC,?,?,?,16µM*,i,?
O=c1c2cn[nH]c2nc(SCc2ccc3c(c2)OCCO3)n1-c1ccccc1,-23%,?,21µM*,?,?,?
COc1ccc(/C=C/C(=O)Nc2ccc(OC)nc2)cc1,-1%,-3%,-14%,?,i,?
COc1ccc(C(=O)COC(=O)CCN=C2NS(=O)(=O)c3ccccc32)c(OC)c1,-7%,4%,4%,-4%,i,i
CCCn1c(/C=C/c2ccco2)nc2ccccc21,16µM*,6%,-1%,?,?,i
Cc1cc(C(=O)N2CCC2(C)C(=O)Nc2cccc3ccccc23)nn1C (centres undefined),?,13%,2%,?,i,i
COc1ccc(N(CC(=O)NCCSC2CCCCC2)S(=O)(=O)c2ccc(C)cc2)cc1,-88%,5%,3%,23µM*,nt,nt
CS(=O)(=O)c1ccc(Cl)c(NC(=O)CCc2ccccc2)c1,9%,8%,25%,-9%,i,i
CC(=O)Nc1ccc(S(=O)(=O)NCCSCc2c(Cl)cccc2Cl)cc1,?,-16%,?,?,5.8µM*,9.2µM*
O=C(CN1c2cccc3cccc(c23)S1(=O)=O)N1CCN(c2ccc(F)cc2)CC1,-26%,-6%,-1%,-16%,i,i
O=C(NC1CCCCC1)c1ccc(CSc2nc3cccnc3n2Cc2cccc(F)c2)cc1,10µM*,nt,nt,5.2µM*,?,?
O=C1CSC(=S)N1N=Cc1ccc(Cl)cc1Cl,?,-4%,0%,21µM*,?,i
CCCCCCc1cc2cc(/C(N)=N/NC(=O)c3ccncc3)c(=O)oc2cc1O,?,-12%,-4%,12µM*,i,i
COc1ccc(Cl)cc1NC(=O)CN(C)C(=O)CN1C(=O)NC(C)(c2ccc3ccccc3c2)C1=O (centres undefined),?,?,?,15µM*,?,10µM*
COC(=O)c1ccccc1N(C)S(=O)(=O)c1cc2c3c(c1)CCC(=O)N3CCC2,?,0%,0%,?,i,i
COc1cccc(NC(=O)CCN2CCN(CCO)CC2)c1,-15%,nt,nt,-2%,i,i
COc1cccc(C(=O)Nc2ccccc2)c1,-1%,6%,-3%,-12%,i,i
C=CCNCc1ccc(C(=O)NCCCCCCC)cc1[N+](=O)[O-],?,-3%,14%,18µM*,i,i
COc1ccc(NC(=O)C(CC(=O)O)C(C)c2ccccc2)cc1 (centres undefined),16µM*,10%,12%,?,i,i
CCNc1ccc(/C=C/c2ccnc3ccccc23)cc1,-109%,nt,nt,4µM*,i,?
COC(=O)C1=CN(c2ccc(OC)cc2)C=C(C(=O)OC)C1c1cccc(F)c1,8%,7%,13%,-10%,i,i
SMILES,DT40 TDP1 CPT,HT1080NT lethal,HT1080 IDH1KD tx,DT40 TDP1 no CPT,KB-V1 cytotox,KB-3-1 cytotox
CC(=O)Nc1ccccc1-c1nc2ccc(C(=O)N3CCN(c4cc(C)ccc4C)CC3)cc2[nH]c1=O,?,20%,8%,15µM*,i,i
CCOC(=O)[C@]12CCCC=C1N(CCC1=CCCCC1)C(=O)[C@H](CC(=O)NCc1ccc(OC)c(OC)c1)C2,15µM*,-14%,-11%,15µM*,?,i
O=C(Nc1ccc(F)c(Cl)c1)N1CC=C(c2c[nH]c3ccccc23)CC1,23µM*,nt,nt,16µM*,i,i
O=C(Cc1ccccc1)NNc1c2ccccc2nc2ccccc12,21µM*,-23%,-11%,?,i,i
CCN1CCN(C(=O)CN(CC)S(=O)(=O)c2ccc(F)cc2)CC1,6%,-9%,6%,14%,nt,nt
CCCCNS(=O)(=O)c1ccc(NC(=O)c2c(-c3ccccc3Cl)noc2C)cc1,-8%,?,?,?,21µM*,i
O=C(NCc1cccnc1)C(=O)NC1CCCCC1,5%,11%,10%,15%,i,i
Cc1ccc(-c2nn(-c3ccc(F)cc3)cc2C(=O)N(C)CC(=O)Nc2ccc(N3CCOCC3)cc2)cc1,?,-7%,-6%,15µM*,i,i
CCCCNC(=O)C[C@@H]1C[C@@]2(C(=O)OC)CCCCC=C2N(Cc2ccco2)C1=O,?,4%,6%,?,i,i
CC(O)CCCCn1c(=O)c2c(ncn2C)n(C)c1=O (centres undefined),3%,nt,nt,-10%,nt,nt
Cc1nn(C(=O)c2cccc([N+](=O)[O-])c2C)c(C)c1S(=O)(=O)N1CCCCCC1,-22%,nt,nt,-7%,nt,nt
CCN(c1ccccc1)S(=O)(=O)c1ccc(Cl)c(C(=O)N2CCCC2)c1,?,12%,1%,15µM*,i,i
CC(C)c1ccc(NC(=O)[C@H](NC(=O)[C@@H]2Cc3ccccc3CN2)c2ccccc2)cc1,?,?,?,?,i,i
Cc1ccnc(NCc2ccc(Cl)cc2)c1,?,?,?,?,i,?
Cc1ccc(CNC(=O)CSc2nc3c(sc4ccccc43)c(=O)n2CCCC(=O)NCCO)cc1,-20%,nt,nt,?,i,i
O=C(NCCc1c[nH]c2ccccc12)C(=O)NCC1OCCCN1S(=O)(=O)c1ccc(F)cc1 (centres undefined),18µM*,-13%,-8%,?,?,i
Cn1c(=O)c2c(nc(CN3CCCCC3)n2CCCc2ccccc2)n(C)c1=O,?,-8%,-2%,?,?,i
COc1cc(C(=O)Nc2cc(C)c(O)c(-c3nc4cc(Cl)ccc4o3)c2)cc(OC)c1OC,nt,nt,nt,nt,i,7.3µM*
O=C(CSc1ccc2ccccc2c1)Nc1nc2ccccc2[nH]1,-30%,0%,-7%,?,i,i
